Reference: the supplement of paper PMC13094657
± gives the standard deviation of the averaged measurements.

Experiments:
[1] = test system: MDA-MB-231; test: cell viability relative to vehicle unstimulated control (fraction); higher = more viable cells; details: pre-treatment time: 18 h then 24 h IFNg/TNF
[2] = test system: MDA-MB-231; test: kynurenine production, fold change vs DMSO IFNg/TNF control; higher = more kynurenine produced (less inhibition); details: pre-treatment time: 18 h then 24 h IFNg/TNF
Procedure, shortened: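 MDA-MB-231 cells were seeded in 96-well plates at 7 × 10^4/well and, 24 h later, pre-treated for 18 h with each natural product in 0.1% DMSO. They were then stimulated for 24 h at 37°C with IFNγ (1 U/ml) and TNF (6.25 ng/ml). Supernatants were treated with trichloroacetic acid and p-dimethylaminobenzaldehyde and read at 492 nm against 0–100 μM standards. Kynurenine production is expressed as fold change over cytokine-stimulated vehicle wells on the same plate and, in the first screening round, averaged across duplicate plates.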
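For cell viability relative to vehicle unstimulated control in this document: viability of the cells left after supernatant collection, read with Deep Blue dye added for 4 h, as absorbance at 570 nm minus 600 nm.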

For `C=C1CCC[C@]2(C)CC[C@@H](C(C)(C)O)C[C@@H]12` [Beta-Eudesmol] (compound dose: 10 uM), the cell viability [1] was 1.077 ± 0.0077 and the kynurenine production [2] was 0.904 ± 0.14.
`CC1=CC23C(=O)C(C=C4COC(C)(C)OC4C24OC(C)(C)OC14)C1C(CC3C)C1(C)C` (configuration not stated) [Ingenol-3,4:5,20-diacetonide] (compound dose: 10 uM) gave a cell viability [1] of 1.04 ± 0.022 and a kynurenine production [2] of 1.11 ± 0.045.
`COC(=O)C1=CC[C@@]23CC[C@@H]([C@@](C)(/C=C/C=C(\C)C(=O)O)OC2=O)[C@@]3(O)CC1` [Pseudolaric Acid C] (compound dose: 10 uM) gave a cell viability [1] of 0.927 ± 0.094 and a kynurenine production [2] of 1.23 ± 0.051.
Molecule `C[C@H]1O[C@@H](O[C@H]2CC[C@@]3(C)[C@@H](CC[C@]4(C)[C@@H]3C=C[C@]35OC[C@@]6(CCC(C)(C)C[C@H]63)[C@H](O)C[C@]54C)[C@]2(C)CO)[C@H](O)[C@@H](O[C@@H]2O[C@H](CO)[C@@H](O)[C@H](O)[C@H]2O)[C@H]1O` [Saikosaponin D] (compound dose: 10 uM) has a cell viability [1] of 0.922 ± 0.044 and a kynurenine production [2] of 0.603 ± 0.2.
Work on `COC(=O)C1=CC[C@@]23CC[C@@H]([C@@](C)(/C=C/C=C(\C)C(=O)O)OC2=O)[C@@]3(OC(C)=O)CC1` [Pseudolaric Acid B] (compound dose: 10 uM) yielded a cell viability [1] of 0.898 ± 0.035 and a kynurenine production [2] of 0.62 ± 0.24.
Work on `CC1(C)CC[C@]2(C(=O)O)[C@H](O)C[C@]3(C)C(=CC[C@@H]4[C@@]5(C)CC[C@H](O)C(C)(C)[C@@H]5CC[C@]43C)[C@H]2C1` [Echinocystic acid] (compound dose: 10 uM) yielded a cell viability [1] of 1.03 ± 0.014 and a kynurenine production [2] of 0.787 ± 0.065.
